Experimental data published in PubChem BioAssay (EPA / NIEHS).
Inconclusive results are not listed. Calls of active or inactive are those of the source. The calls were made as follows, unless noted: active = hit-call score of the fitted dose curve at least 0.9, where 1 is the maximum; inactive = score below 0.9.

Tests used:
[1] = molecular target: Glucocorticoid receptor (Homo sapiens) (UniProt P04150); assay: ATG_GR_TRANS: Attagene TRANS-FACTORIAL HepG2 Assay for human Glucocorticoid Receptor (GR) (AID 2282978; active = hit-call score of the fitted dose curve at least 0.9, where 1 is the maximum;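 also: activators score as hits since higher reporter transcript over DMSO is fitted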); settings: HepG2 Attagene TRANS GR reporter, mRNA transcription
How it was run: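 HepG2 cells transiently transfected with GAL4-UAS reporter units and exogenous GR-Gal4 chimera, dosed 24 h. Reporter mRNA by RT-PCR, FAM labeling, HpaI digest and capillary electrophoresis; gain-of-signal fit versus DMSO.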

[2] = molecular target: Oxysterols receptor LXR-beta (Homo sapiens) (UniProt P55055); assay: ATG_LXRb_TRANS: Attagene TRANS-FACTORIAL HepG2 Assay for human Liver X Receptor beta (LXRb) (AID 2282981; active = hit-call score of the fitted dose curve at least 0.9, where 1 is the maximum); settings: HepG2 Attagene TRANS GAL4-LXRb reporter, mRNA
How it was run: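 In this TRANS format, exogenous chimeric NR-Gal4 protein activity, not endogenous factors, drives reporter expression in transfected human HepG2 cells. Exposure lasted 24 h; reporter mRNA was read by fluorescent capillary electrophoresis.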

[3] = ATG_M_32_TRANS: Attagene TRANS-FACTORIAL HepG2 Assay for M32 Transcription Factor (Internal Marker) (AID 2282984; active = hit-call score of the fitted dose curve at least 0.9, where 1 is the maximum;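 also: transcript level of a background control reporter unit measured by RT-PCR and capillary electrophoresis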); settings: HepG2 Attagene TRANS M32 internal marker reporter
How it was run: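 Human hepatoma HepG2, transient MRTU transfection, 24 h treatment. RNA → RT-PCR → fluorescent primer extension → HpaI digest (2 h, 37 C) → CE. Positive-direction fit vs DMSO.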

[4] = molecular target: Transcriptional activator Myb (Homo sapiens) (UniProt P10242); assay: ATG_Myb_CIS: Attagene CIS-FACTORIAL HepG2 Assay for human Myeloblastosis (Myb) Proto-Oncogene Transcription Factor (AID 2282986); settings: HepG2 Attagene CIS-FACTORIAL Myb reporter transcription; actives raise or lower the signal
How it was run: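 Transiently transfected HepG2 cells carrying a multiplexed cis-promoter reporter set report endogenous Myb activity after 24 h compound exposure. Reporter mRNA is read by RT-PCR with capillary electrophoresis of fluorescent products, fitted bidirectionally against DMSO.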

[5] = molecular target: Nuclear respiratory factor 1 (Homo sapiens) (UniProt Q16656); assay: ATG_NRF1_CIS: Attagene CIS-FACTORIAL HepG2 Assay for human Nuclear Respiratory Factor 1 (NRF1) Orphan Gene (AID 2282987); settings: HepG2 NRF1 cis-element reporter, Attagene multiplex; actives raise or lower the signal
How it was run: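 HepG2 cells transiently transfected with multiple cis-regulated reporter units, exposed 24 h. Reporter mRNAs measured by RT-PCR, fluorescent labelling, HpaI digestion and capillary electrophoresis; bidirectional fitting against DMSO.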

[6] = ATG_NFI_CIS: Attagene CIS-FACTORIAL HepG2 Assay for human Nuclear Factor I (NFI) (AID 2282989); settings: HepG2 cis-regulatory reporter, NFI response element transcription; actives raise or lower the signal
How it was run: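 Cells: human liver HepG2, transiently transfected with promoter-regulated reporter transcription units. Exposure 24 h. Detection: fluorescent RT-PCR products separated by capillary electrophoresis, normalised to DMSO negative control.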

[7] = molecular target: Myc proto-oncogene protein (Homo sapiens) (UniProt P01106); assay: ATG_Myc_CIS: Attagene CIS-FACTORIAL HepG2 Assay for human Myelocytomatosis (Myc) Proto-Oncogene Transcription Factor (AID 2282990); settings: HepG2, Attagene cis-reporter transcription factor activity; actives raise or lower the signal
How it was run: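 Multiplexed cis-reporter transcription in HepG2 cells after 24 h chemical treatment. Reporter mRNA measured by RT-PCR and capillary electrophoresis fluorescence; activity fitted bidirectionally against DMSO control.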

[8] = ATG_NRF2_ARE_CIS: Attagene CIS-FACTORIAL HepG2 Assay for human Nuclear Factor Erythroid 2 Related Factor 2 (NFR2) response to Antioxidant Response Elements (ARE) (AID 2282992); settings: HepG2 Attagene ARE/NRF2 reporter, transcription factor activity; actives raise or lower the signal
How it was run: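 HepG2 cells transiently transfected with multiplexed cis-element reporter constructs, 24 h after chemical dosing; reporter mRNA quantified by RT-PCR, fluorescent primer extension, HpaI digestion and capillary electrophoresis. Bidirectional fit relative to DMSO.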

[9] = ATG_Oct_MLP_CIS: Attagene CIS-FACTORIAL HepG2 Assay for human Octamer-Binding Transcription Factor (Oct) (AID 2282993); settings: HepG2 Attagene cis-factorial Oct reporter, mRNA; actives raise or lower the signal
How it was run: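 HepG2, transient MRTU transfection, cis promoter elements; 24 h dosing; RT-PCR/CE fluorescence read-out of reporter mRNA; fit both directions vs DMSO.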

[10] = molecular target: Cellular tumor antigen p53 (Homo sapiens) (UniProt P04637); assay: ATG_p53_CIS: Attagene CIS-FACTORIAL HepG2 Assay for human p53 Transcription Factor (AID 2282994); settings: HepG2 p53 cis-element reporter, Attagene mRNA; actives raise or lower the signal
How it was run: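 HepG2 cells transiently transfected with cis-regulated multiple reporter transcription units, dosed 24 h. Reporter mRNA measured by RT-PCR, 6-FAM primer extension, HpaI digestion and capillary electrophoresis; bidirectional fit relative to DMSO.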

[11] = molecular target: Hepatocyte nuclear factor 4-alpha (Homo sapiens) (UniProt P41235); assay: ATG_HNF4a_TRANS: Attagene TRANS-FACTORIAL HepG2 Assay for human Hepatocyte Nuclear Factor 4 alpha (HNF4a) (AID 2282982; active = hit-call score of the fitted dose curve at least 0.9, where 1 is the maximum); settings: HepG2 HNF4a transactivation reporter, mRNA readout
How it was run: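 Cells used were human HepG2, transiently carrying GAL4-UAS reporter units read out against exogenous NR-GAL4 chimeras. Reporter transcript levels after 24 h dosing were quantified by fluorescent RT-PCR and capillary electrophoresis.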

[12] = ATG_M_06_TRANS: Attagene TRANS-FACTORIAL HepG2 Assay for M06 Transcription Factor (Internal Marker) (AID 2282983; active = hit-call score of the fitted dose curve at least 0.9, where 1 is the maximum); settings: HepG2 Attagene TRANS M06 internal marker reporter
How it was run: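 Internal-marker background readout from a multiplexed TRANS reporter system in HepG2; 24 h dosing; mRNA induction quantified by RT-PCR plus capillary electrophoresis fluorescence; DMSO as negative control and baseline.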

[13] = molecular target: Nuclear receptor subfamily 4 group A member 2 (Homo sapiens) (UniProt P43354); assay: ATG_NURR1_TRANS: Attagene TRANS-FACTORIAL HepG2 Assay for human Nuclear Receptor Related Protein 1 (NURR1) (AID 2282985; active = hit-call score of the fitted dose curve at least 0.9, where 1 is the maximum); settings: HepG2 Attagene TRANS reporter, mRNA readout
How it was run: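 After 24 h chemical dosing, total RNA from transiently transfected HepG2 cells was reverse-transcribed and reporter cDNA PCR-amplified, FAM-labelled and analysed by capillary electrophoresis. Activity fitted in positive direction, DMSO as negative control.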

[14] = ATG_NF_kB_CIS: Attagene CIS-FACTORIAL HepG2 Assay for human Nuclear Factor Kappa B (NF-kB) (AID 2282991); settings: HepG2 Attagene cis-factorial NF-kB reporter mRNA; actives raise or lower the signal
How it was run: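 HepG2 cells transfected with cis-promoter-driven reporter units, so endogenous transcription factor activity is measured. Reporter mRNA quantified 24 h after dosing by RT-PCR and capillary electrophoresis, with bidirectional fitting against DMSO.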

Measured: outcome

Sequence of Cellular tumor antigen p53 (Homo sapiens) (P04637 whole entry, looked up): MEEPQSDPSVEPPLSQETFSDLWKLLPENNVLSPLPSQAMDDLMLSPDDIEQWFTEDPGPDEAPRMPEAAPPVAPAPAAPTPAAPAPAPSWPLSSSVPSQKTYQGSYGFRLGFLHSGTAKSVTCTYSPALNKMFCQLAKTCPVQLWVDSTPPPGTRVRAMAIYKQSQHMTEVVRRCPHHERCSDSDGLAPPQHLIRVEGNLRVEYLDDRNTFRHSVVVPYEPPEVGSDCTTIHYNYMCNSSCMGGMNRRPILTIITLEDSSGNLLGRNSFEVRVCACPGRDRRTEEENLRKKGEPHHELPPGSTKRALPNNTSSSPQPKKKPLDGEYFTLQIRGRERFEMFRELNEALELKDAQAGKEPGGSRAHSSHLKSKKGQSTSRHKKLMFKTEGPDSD
Sequence of Myc proto-oncogene protein (Homo sapiens) (P01106 whole entry, looked up): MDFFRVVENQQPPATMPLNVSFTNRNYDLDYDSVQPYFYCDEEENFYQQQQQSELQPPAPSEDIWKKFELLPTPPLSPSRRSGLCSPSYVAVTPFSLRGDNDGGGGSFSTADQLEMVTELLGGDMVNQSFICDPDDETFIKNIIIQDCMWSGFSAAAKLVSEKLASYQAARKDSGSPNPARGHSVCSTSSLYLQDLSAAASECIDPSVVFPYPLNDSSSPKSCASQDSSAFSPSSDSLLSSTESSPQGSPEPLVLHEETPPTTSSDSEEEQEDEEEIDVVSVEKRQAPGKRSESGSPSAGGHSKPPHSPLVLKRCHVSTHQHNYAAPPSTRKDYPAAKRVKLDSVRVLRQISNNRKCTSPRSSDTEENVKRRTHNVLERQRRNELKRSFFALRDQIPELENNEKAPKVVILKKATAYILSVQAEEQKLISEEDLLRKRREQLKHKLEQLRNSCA
Sequence of Transcriptional activator Myb (Homo sapiens) (P10242 whole entry, looked up): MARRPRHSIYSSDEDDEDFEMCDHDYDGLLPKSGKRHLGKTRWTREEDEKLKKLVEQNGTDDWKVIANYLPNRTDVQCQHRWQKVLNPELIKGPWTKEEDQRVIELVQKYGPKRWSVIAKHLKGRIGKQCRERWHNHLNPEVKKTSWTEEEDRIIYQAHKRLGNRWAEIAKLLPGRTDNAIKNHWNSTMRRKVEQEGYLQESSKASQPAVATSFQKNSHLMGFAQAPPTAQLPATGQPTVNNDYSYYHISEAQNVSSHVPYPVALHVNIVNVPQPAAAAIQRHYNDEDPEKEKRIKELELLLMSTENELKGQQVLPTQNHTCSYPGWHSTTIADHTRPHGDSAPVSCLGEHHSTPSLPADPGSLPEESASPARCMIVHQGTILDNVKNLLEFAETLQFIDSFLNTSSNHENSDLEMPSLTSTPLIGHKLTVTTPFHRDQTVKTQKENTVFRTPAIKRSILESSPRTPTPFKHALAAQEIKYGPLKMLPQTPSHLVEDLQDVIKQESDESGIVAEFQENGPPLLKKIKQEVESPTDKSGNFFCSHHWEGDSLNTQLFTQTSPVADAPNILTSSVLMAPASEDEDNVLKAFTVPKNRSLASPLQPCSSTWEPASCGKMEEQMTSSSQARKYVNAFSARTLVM
Sequence of Nuclear respiratory factor 1 (Homo sapiens) (Q16656 whole entry, looked up): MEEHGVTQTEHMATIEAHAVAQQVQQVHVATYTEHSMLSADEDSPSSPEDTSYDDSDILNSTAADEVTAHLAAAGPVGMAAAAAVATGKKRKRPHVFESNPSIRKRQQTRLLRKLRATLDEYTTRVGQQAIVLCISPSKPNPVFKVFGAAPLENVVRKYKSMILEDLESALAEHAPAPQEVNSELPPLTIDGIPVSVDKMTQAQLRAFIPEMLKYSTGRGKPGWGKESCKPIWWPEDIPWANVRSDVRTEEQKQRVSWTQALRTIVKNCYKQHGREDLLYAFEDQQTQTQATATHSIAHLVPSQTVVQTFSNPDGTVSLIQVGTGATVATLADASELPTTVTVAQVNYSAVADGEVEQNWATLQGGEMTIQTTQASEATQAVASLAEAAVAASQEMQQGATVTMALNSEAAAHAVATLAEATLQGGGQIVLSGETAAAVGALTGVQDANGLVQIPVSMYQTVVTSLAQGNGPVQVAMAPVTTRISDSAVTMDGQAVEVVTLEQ
Sequence of Hepatocyte nuclear factor 4-alpha (Homo sapiens) (P41235 whole entry, looked up, the tested form may be a part): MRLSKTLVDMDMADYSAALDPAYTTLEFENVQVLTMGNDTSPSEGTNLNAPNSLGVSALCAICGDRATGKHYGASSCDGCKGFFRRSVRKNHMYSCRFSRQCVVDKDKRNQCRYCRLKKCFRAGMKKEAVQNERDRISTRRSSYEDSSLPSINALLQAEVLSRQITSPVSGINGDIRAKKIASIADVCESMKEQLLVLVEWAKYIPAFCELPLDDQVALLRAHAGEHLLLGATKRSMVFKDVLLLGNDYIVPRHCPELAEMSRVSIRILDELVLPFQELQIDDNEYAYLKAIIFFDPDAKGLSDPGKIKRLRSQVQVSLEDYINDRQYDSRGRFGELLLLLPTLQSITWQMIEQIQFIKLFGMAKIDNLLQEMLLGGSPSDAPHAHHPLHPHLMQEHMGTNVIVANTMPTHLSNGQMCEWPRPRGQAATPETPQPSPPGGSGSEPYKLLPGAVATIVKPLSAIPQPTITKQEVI
Sequence of Oxysterols receptor LXR-beta (Homo sapiens) (P55055 whole entry, looked up, the tested form may be a part): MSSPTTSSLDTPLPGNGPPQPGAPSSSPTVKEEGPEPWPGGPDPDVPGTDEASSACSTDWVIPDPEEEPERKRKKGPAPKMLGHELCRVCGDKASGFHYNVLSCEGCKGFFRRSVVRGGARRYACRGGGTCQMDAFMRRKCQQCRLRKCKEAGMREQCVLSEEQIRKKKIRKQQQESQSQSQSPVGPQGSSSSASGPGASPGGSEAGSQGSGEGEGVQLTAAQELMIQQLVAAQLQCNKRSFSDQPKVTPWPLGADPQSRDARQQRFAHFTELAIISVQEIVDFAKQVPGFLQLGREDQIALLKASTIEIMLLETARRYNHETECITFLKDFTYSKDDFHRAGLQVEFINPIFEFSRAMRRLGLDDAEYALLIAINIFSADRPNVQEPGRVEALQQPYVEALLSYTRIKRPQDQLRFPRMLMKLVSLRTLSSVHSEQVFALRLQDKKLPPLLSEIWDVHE
Sequence of Glucocorticoid receptor (Homo sapiens) (P04150 whole entry, looked up, the tested form may be a part): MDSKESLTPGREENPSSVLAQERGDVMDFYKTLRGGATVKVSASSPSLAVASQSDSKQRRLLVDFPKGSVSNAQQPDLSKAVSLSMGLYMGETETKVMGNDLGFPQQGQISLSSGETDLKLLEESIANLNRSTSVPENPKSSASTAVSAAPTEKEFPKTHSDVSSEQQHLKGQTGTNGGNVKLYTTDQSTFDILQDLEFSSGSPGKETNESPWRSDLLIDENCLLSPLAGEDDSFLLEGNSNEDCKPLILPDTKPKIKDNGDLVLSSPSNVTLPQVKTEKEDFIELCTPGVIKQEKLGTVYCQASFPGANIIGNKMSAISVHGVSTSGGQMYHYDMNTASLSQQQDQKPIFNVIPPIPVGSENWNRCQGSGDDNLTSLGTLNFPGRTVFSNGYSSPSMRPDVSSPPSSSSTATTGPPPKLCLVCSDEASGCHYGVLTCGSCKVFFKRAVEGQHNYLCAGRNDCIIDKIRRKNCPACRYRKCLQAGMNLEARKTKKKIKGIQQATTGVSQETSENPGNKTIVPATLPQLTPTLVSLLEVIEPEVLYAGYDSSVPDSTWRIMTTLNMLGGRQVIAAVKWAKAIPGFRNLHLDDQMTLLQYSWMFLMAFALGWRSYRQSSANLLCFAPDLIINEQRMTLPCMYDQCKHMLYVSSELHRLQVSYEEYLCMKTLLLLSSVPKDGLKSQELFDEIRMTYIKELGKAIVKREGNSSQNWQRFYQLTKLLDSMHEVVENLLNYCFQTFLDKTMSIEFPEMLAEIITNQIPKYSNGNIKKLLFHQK
Sequence of Nuclear receptor subfamily 4 group A member 2 (Homo sapiens) (P43354 whole entry, looked up): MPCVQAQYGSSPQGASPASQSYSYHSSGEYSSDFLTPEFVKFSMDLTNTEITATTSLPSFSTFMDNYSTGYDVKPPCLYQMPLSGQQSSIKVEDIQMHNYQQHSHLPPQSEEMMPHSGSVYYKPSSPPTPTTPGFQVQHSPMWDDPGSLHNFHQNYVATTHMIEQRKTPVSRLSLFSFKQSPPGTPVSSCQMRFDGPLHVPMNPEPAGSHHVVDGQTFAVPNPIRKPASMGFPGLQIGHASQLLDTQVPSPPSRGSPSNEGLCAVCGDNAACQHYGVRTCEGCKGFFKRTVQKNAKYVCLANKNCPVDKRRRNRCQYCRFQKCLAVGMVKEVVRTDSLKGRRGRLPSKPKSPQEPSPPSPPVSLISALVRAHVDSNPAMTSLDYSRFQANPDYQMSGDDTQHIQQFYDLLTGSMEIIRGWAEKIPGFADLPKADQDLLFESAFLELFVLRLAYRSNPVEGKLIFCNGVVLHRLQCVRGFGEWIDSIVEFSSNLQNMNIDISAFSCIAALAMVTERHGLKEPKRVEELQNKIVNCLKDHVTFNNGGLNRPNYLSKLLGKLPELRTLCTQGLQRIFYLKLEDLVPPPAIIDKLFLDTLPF

CCC(C)S (stereo unspecified)
not listed: [11] | [12] | [13] | [14]
inactive: all other assays above

N[C@@H](Cc1cc(I)c(Oc2cc(I)c(O)c(I)c2)c(I)c1)C(=O)O
not listed: [8]
inactive: all other assays above

CCCN(CCC)S(=O)(=O)c1ccc(C(=O)O)cc1
not listed: [2] | [3] | [12] | [13]
inactive: all other assays above

COc1ccc(N)c([N+](=O)[O-])c1
not listed: [2] | [3] | [11]
inactive: all other assays above

COCCOCCOCCO
not listed: [12] | [14]
inactive: all other assays above
